Growth data for 4 compounds are collected here from PubChem BioAssay (NCI).

What all share (assay): NCI-60 one-dose screen, 48 h (100 = growth as untreated, 0 = no growth, -100 = all killed)
For one assay, the system named is SK-MEL-2 melanoma. The following applies: 10 µM.
Another assay deals with EKVX NSCLC. To be noted: 10 µM.
The next assay concerns SN12C renal. To be noted: 10 µM.
A further assay deals with UO-31 renal. The following applies: 10 µM.
In a further assay the test system is ACHN renal. The following applies: 10 µM.
Another assay deals with A498 renal. To be noted: 10 µM.
A further assay concerns CCRF-CEM leukemia. To be noted: 10 µM.
The next assay deals with MOLT-4 leukemia. The following applies: 10 µM.
In a further assay the test system is SR leukemia. To be noted: 10 µM unless noted.
For a further assay, the system named is RPMI-8226 leukemia. The following applies: 10 µM.
A further assay concerns OVCAR-8 ovarian. The following applies: 10 µM.
For a further assay, the system named is OVCAR-5 ovarian. To be noted: 10 µM.
For the next assay, the system named is OVCAR-4 ovarian. The following applies: 10 µM.
The subject of another assay is SK-OV-3 ovarian. To be noted: 10 µM.
Another assay relates to IGROV1 ovarian. The following applies: 10 µM.
Another assay relates to NCI/ADR-RES ovarian. The following applies: 10 µM.
The next assay concerns CAKI-1 renal. The following applies: 10 µM.
The test system of a further assay is HS 578T breast. To be noted: 10 µM.
For the next assay, the system named is OVCAR-3 ovarian. The following applies: 10 µM.

The panel holds about 83,000 compounds, 20% with a hit somewhere; the sample as a whole holds those more often.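 Cell lines were cultured in 96-well plates, exposed to a single compound concentration, and assessed for percent growth 48 hours later.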 Unmarked numbers belong to inactive results. Activity calls are given as the source filed them. The calls were made as follows: active = growth percent below 10; inactive = the rest.

`O=C(/C=C/c1cccnc1)c1ccccc1`: the growth in the assay on SK-MEL-2 melanoma is 94.2%; in the assay on EKVX NSCLC, 103%; in the assay on SN12C renal, 100%; in the assay on UO-31 renal it was 84.1%; in the assay with ACHN renal it was 79.8%; in the assay on A498 renal, 89.7%. Besides, the growth with CCRF-CEM leukemia is 41.3%; with MOLT-4 leukemia, 82.3%; with SR leukemia, 14.5%; in the assay with RPMI-8226 leukemia it was 54.1%; in the assay with OVCAR-8 ovarian it was 83.8%; in the assay with OVCAR-5 ovarian, 91.3%. For the same compound, the growth was 91.7% in the assay with OVCAR-4 ovarian, 103% in the assay with SK-OV-3 ovarian, 96.5% in the assay on IGROV1 ovarian and 86% with NCI/ADR-RES ovarian.
For `CCN1/C(=C/C=C/C=C/c2sc3ccccc3[n+]2CC)Sc2ccccc21`, the growth with SK-MEL-2 melanoma was -59.1% (active); with EKVX NSCLC, -31.9% (active); in the assay on SN12C renal, -20.7% (active); with UO-31 renal, -35.3% (active); in the assay with ACHN renal, -45.6% (active); in the assay with CAKI-1 renal it was -0.841% (active). The growth with A498 renal was 9.48% (active); in the assay on CCRF-CEM leukemia it was 8.96% (active); with MOLT-4 leukemia, -31.7% (active); in the assay with RPMI-8226 leukemia, -21.4% (active); in the assay on OVCAR-8 ovarian it was -65.6% (active); in the assay with OVCAR-5 ovarian, 7.61% (active). Besides, the growth with OVCAR-4 ovarian was -42% (active); in the assay on SK-OV-3 ovarian, -73.1% (active); in the assay on IGROV1 ovarian, -62.9% (active); in the assay with HS 578T breast it was 26.2%; with NCI/ADR-RES ovarian it was 55.9%.
Consider `COC1OCC(O)C(O)C1O` (configuration not stated), for which the growth with SK-MEL-2 melanoma was 114%; in the assay with EKVX NSCLC, 99.1%; in the assay on SN12C renal, 103%; in the assay with UO-31 renal, 86.2%; in the assay with ACHN renal, 111%; in the assay on CAKI-1 renal, 89.7%. For the same compound, the growth was 84.5% in the assay on A498 renal; 107% in the assay with CCRF-CEM leukemia; 101% in the assay on MOLT-4 leukemia; 109% in the assay with RPMI-8226 leukemia; 104% in the assay on OVCAR-8 ovarian; 110% in the assay with OVCAR-5 ovarian. Besides, the growth in the assay with OVCAR-4 ovarian was 101%; in the assay on SK-OV-3 ovarian, 111%; in the assay on OVCAR-3 ovarian it was 106%; in the assay with HS 578T breast, 98.9%; in the assay on NCI/ADR-RES ovarian, 110%.
In the case of `CCN(CC)c1ccc(NC(C(=O)c2ccccc2)c2ccccc2)cc1` (configuration not stated), the growth in the assay with SK-MEL-2 melanoma was 78.4%; in the assay on SN12C renal it was 1.65% (active); with UO-31 renal, -24.8% (active); in the assay on ACHN renal, -34.6% (active); in the assay with CAKI-1 renal it was 17.8%; in the assay with CCRF-CEM leukemia, 10.3%. Besides, the growth was 12.8% in the assay with MOLT-4 leukemia; 14.3% with SR leukemia; 8.53% (active) with RPMI-8226 leukemia; 9.32% (active) in the assay on OVCAR-8 ovarian; 60.9% in the assay on OVCAR-5 ovarian; 65.2% with OVCAR-4 ovarian. The growth is 109% with SK-OV-3 ovarian; 59.4% with IGROV1 ovarian; -4.87% (active) with OVCAR-3 ovarian; 46.1% in the assay on HS 578T breast; 25.4% in the assay with NCI/ADR-RES ovarian.
